Assay results published in PubChem BioAssay.
The source made the active and inactive calls. Unless noted, the rule behind the calls is not given here.

How the values were obtained:
[1] = compounds binding Alexa647 anti-His antibody – biochemical, small-molecule microarray, 635 nm fluorescence, artefact control for SMM control protein annotation, primary screen (AID 1128); settings: higher = more signal;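 note: score merges feature fluorescence with signal-to-noise for each printed compound spot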
[2] = test system: Human papillomavirus type 1a E7 protein (residues 1-88); assay: HPV1a E7 small-molecule binders, primary screen, biochemical, small-molecule microarray, residues 1-88, 635 nm (AID 1129); settings: small-molecule microarray binding, fluorescence 635 nm; higher = more signal
[3] = molecular target: Focal adhesion kinase 1 (Homo sapiens) (UniProt Q05397); assay: PTK2 protein binding on printed compound slides – biochemical, small-molecule microarray, 635/667 nm fluorescence, BSA, DTT, primary screen (AID 1130); settings: 635 nm fluorescence, higher = more signal;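 note: composite of spot emission at 667 nm and signal to noise over triplicate slides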
[4] = test system: Fibrinogen (Alexa647-labelled); assay: Alexa647-fibrinogen binding to printed small molecules – biochemical, small-molecule microarray, 635/667 nm fluorescence, artefact control for SMM control-protein annotation, profiling panel (AID 1131); settings: fibrinogen-A647 binding fluorescence, higher = more signal;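 note: z-score merges 667 nm fluorescence with per-spot signal-to-noise over triplicate slides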
[5] = molecular target: Follistatin (Homo sapiens) (UniProt P19883); assay: FST protein binding to printed compounds – biochemical, small-molecule microarray, 635/667 nm fluorescence, primary screen (AID 1132); settings: 635 nm fluorescence, higher = more signal
[6] = molecular target: Fibroblast growth factor 2 (Homo sapiens) (UniProt P09038); assay: basic fibroblast growth factor binding to printed compounds – biochemical, small-molecule microarray, 635/667 nm fluorescence, primary screen (AID 1133); settings: FGF2, fluorescence 635/667, higher = more signal
[7] = JC-1 mitochondrial potential readout, lung cancer cells – cell-based, A549, JC-1 fluorescence, basal, 24 h, 100 nL, profiling panel (AID 1138); settings: higher = more signal;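 note: A549 lung adenocarcinoma cells under basal conditions with no added stimulus; test concentration not given here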
[8] = test system: Lefty1; assay: Lefty1 protein binding to printed compounds – biochemical, small-molecule microarray, 635/667 nm fluorescence, primary screen (AID 1139); settings: fluorescence 635/667, higher = more signal
[9] = test system: wheat germ agglutinin (Triticum aestivum), Alexa647-labelled; assay: Alexa647-WGA lectin binding to printed small molecules – biochemical, small-molecule microarray, 635/667 nm fluorescence, artefact control for SMM control-protein annotation, profiling panel (AID 1140); settings: WGA-A647 binding, 635 nm fluorescence, higher = more signal;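 note: score merges 667 nm feature emission with signal to noise over triplicate slides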
[10] = molecular target: Luciferin 4-monooxygenase (Photinus pyralis) (UniProt P08659); assay: inhibition of purified Photinus pyralis luciferase – biochemical, luminescence, purified enzyme, 2006 set, primary screen (AID 1141); settings: purified firefly luciferase, SteadyGlo luminescence, 30 min; higher = more signal, called active from +8 up or from −8 down;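 note: cell-free assay with purified firefly luciferase at 100 ng per well in PBS; test concentration not given here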
[11] = test system: Wnt5a (protein binding on small-molecule microarray); assay: small molecules binding Wnt5a protein – biophysical, small-molecule microarray, 635/667 nm fluorescence, primary screen (AID 1142); settings: 635 nm fluorescence, higher = more signal;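 note: fluorescence read at 667 nm with signal to noise per printed feature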
[12] = ATP-based viability of Huh7 replicon cells – cell-based, CellTiter-Glo luminescence, basal, 48 h, cytotoxicity control for HCV replication inhibitor project, primary screen (AID 1143); settings: higher = more signal, called active from +8 up or from −8 down;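 note: Huh7 hepatoma cells carrying a hepatitis C replication reporter with no stimulus; test concentration not given here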
[13] = Pseudomonas biofilm growth suppression – PAO1 strain, BacTiter-Glo luminescence, LB-PBS, primary screen (AID 1144); settings: P. aeruginosa PAO1 biofilm, 12 h, higher = more signal
[14] = basal CRE-LacZ reporter activity in PC12 – cell-based, unstimulated, primary screen (AID 1145); settings: no forskolin, luminescence, 4.5 h, higher = more signal, called active from +8 up or from −8 down
[15] = forskolin-driven CRE-LacZ activity in PC12 – cell-based, CRE-LacZ reporter, forskolin-stimulated, primary screen (AID 1146); settings: luminescence, 4.5 h, higher = more signal, called active from +8 up or from −8 down;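 note: PC12 cells with 6xCRE LacZ reporter stimulated by forskolin 10 µM; beta-galactosidase reporter signal reflecting CREB driven transcription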
[16] = molecular target: Streptavidin (Streptomyces avidinii) (UniProt P22629); assay: compounds binding control protein streptavidin – biophysical, small-molecule microarray, 635/667 nm fluorescence, artefact control for SMM compound annotation, primary screen (AID 1147); settings: higher = more signal;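 note: signal reflects streptavidin binding to arrayed compounds as a control protein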
[17] = probe aInhba binding on compound microarray – biochemical, small-molecule microarray, 635/667 nm fluorescence, primary screen (AID 1148); settings: higher = more signal;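 note: score merges 667nm spot fluorescence with signal-to-noise for antibody binding to printed compounds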
[18] = molecular target: Torsin-1A (Homo sapiens) (UniProt O14656); assay: TOR1A wild-type binding on microarray – cell lysate, small-molecule microarray, lysate, 635/667 nm, primary screen (AID 1149); settings: COS7 hTOR1A-WT lysate, 635 nm fluorescence, higher = more signal
[19] = molecular target: Torsin-1A (Homo sapiens) (UniProt O14656); assay: torsin A mutant lysate binding on microarrays – cell lysate, small-molecule microarray, COS7 lysate, 635/667 nm fluorescence, primary screen (AID 1150); settings: COS7 hTOR1A mutant lysate, 635 nm fluorescence, higher = more signal;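 note: score pools 667 nm emission and signal to noise measuring lysate protein binding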
[20] = test system: Sonic hedgehog protein (Shh); assay: Sonic hedgehog microarray binding compounds – biochemical, small-molecule microarray, 635/667 nm fluorescence, primary screen (AID 1151); settings: 635 nm fluorescence, higher = more signal;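 note: Shh protein binding to compounds spotted on small-molecule microarray slides; score combines spot fluorescence intensity with signal-to-noise across triplicate slides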

Sequence of Torsin-1A (Homo sapiens) (O14656 whole entry, looked up): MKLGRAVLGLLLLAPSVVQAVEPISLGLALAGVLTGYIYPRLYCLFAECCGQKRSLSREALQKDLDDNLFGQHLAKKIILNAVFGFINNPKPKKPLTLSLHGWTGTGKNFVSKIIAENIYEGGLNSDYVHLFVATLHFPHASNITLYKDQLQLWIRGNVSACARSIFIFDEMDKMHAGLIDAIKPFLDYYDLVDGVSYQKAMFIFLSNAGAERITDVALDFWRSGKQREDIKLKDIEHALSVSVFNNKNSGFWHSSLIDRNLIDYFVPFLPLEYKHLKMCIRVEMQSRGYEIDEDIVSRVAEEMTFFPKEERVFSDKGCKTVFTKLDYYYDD
Sequence of Luciferin 4-monooxygenase (Photinus pyralis) (P08659 whole entry, looked up): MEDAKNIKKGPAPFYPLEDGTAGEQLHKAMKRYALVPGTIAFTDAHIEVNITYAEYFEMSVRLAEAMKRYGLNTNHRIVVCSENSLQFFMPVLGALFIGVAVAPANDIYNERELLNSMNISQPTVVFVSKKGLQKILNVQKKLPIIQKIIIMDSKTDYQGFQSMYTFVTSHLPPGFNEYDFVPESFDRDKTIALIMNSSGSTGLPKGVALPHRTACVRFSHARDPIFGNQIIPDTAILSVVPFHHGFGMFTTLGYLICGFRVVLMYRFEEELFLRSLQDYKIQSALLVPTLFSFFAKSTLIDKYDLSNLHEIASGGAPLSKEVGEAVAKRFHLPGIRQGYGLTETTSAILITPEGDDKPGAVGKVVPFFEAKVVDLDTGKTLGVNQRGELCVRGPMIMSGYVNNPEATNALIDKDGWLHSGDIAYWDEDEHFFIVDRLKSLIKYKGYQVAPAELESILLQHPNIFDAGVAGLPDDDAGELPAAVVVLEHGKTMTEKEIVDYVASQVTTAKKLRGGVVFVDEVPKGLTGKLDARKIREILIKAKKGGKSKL
Sequence of Streptavidin (Streptomyces avidinii) (P22629 whole entry, looked up): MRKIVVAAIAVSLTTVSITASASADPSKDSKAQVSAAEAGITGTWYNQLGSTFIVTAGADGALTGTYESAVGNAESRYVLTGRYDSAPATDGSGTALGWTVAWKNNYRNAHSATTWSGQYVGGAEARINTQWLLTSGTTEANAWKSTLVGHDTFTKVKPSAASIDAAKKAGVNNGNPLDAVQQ
Sequence of Follistatin (Homo sapiens) (P19883 whole entry, looked up): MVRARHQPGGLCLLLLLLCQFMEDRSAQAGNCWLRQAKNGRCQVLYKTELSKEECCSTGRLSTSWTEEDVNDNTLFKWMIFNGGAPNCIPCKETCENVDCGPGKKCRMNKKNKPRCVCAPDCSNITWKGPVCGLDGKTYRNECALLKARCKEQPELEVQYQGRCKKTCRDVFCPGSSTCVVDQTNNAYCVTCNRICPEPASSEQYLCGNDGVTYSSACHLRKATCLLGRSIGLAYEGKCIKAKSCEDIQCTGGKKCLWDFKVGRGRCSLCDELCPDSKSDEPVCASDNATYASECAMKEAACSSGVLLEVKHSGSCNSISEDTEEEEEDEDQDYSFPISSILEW
Sequence of Fibroblast growth factor 2 (Homo sapiens) (P09038 whole entry, looked up): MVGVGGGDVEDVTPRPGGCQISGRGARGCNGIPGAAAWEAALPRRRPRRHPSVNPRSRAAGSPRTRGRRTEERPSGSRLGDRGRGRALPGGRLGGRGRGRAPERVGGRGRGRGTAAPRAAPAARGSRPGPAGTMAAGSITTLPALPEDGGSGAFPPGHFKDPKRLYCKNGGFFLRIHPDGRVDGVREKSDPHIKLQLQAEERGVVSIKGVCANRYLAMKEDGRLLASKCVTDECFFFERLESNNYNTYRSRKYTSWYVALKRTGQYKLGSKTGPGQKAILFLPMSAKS
Sequence of Focal adhesion kinase 1 (Homo sapiens) (Q05397 whole entry, looked up): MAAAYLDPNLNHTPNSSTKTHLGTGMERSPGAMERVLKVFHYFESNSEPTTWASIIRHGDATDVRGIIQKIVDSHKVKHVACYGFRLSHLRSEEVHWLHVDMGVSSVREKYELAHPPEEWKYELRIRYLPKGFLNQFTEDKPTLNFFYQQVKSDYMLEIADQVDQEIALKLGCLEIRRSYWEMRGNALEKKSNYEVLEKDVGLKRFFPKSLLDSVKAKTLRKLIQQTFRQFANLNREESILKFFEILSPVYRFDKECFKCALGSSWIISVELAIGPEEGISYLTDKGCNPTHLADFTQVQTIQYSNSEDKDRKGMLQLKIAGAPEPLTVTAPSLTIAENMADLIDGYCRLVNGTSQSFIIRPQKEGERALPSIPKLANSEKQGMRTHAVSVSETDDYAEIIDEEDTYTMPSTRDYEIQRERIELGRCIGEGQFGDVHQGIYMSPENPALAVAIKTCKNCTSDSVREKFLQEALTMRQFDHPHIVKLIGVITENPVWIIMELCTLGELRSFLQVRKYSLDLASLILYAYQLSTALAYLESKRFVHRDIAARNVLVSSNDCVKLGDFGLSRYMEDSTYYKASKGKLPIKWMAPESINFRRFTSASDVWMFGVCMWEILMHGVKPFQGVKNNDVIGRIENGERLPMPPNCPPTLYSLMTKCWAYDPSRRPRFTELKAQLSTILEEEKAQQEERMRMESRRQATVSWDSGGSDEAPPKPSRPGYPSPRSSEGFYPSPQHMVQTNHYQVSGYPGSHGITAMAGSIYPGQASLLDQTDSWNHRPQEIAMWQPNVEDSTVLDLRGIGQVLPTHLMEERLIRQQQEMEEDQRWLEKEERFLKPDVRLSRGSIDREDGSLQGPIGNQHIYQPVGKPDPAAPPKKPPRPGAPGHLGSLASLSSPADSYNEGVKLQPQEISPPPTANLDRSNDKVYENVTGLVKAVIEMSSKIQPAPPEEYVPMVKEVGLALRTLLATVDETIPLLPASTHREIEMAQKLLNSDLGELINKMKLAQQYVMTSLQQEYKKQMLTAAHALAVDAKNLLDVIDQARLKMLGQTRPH

Compound | composite z-score [1] | composite z-score [2] | composite z-score [3] | composite z-score [4] | composite z-score [5] | composite z-score [6] | z-score [7] | composite z-score [8] | composite z-score [9] | z-score [10] | composite z-score [11] | z-score [12] | z-score [13] | z-score [14] | z-score [15] | composite z-score [16] | composite z-score [17] | composite z-score [18] | composite z-score [19] | composite z-score [20]
COc1ccc(C(O)C2C=CC3C(=O)N(c4ccccc4)C(=O)C3N2Nc2ccc(C(C)C)cc2)c2ccccc12 (stereo not given) | 1.74 | 1.25 | 0.588 | 0.976 | 0.862 | -0.25 | 0.543 | 0.031 | 0.838 | -1.65 (inactive) | 0.295 | 0.0927 (inactive) | -1.88 (inactive) | 0.632 (inactive) | -0.557 (inactive) | 1.92 | 0.216 | 0.724 | 1.01 | -0.328
COCCOC(=O)N1C(=O)[C@@]2(c3cc(C#CC4=CCCCC4)ccc31)[C@H](C(=O)N1CCCCCCC1)[C@H]1C(=O)O[C@H](c3ccccc3)[C@H](c3ccccc3)N1[C@@H]2c1ccc(OCCO)cc1 | 0.119 | 1.13 | 0.605 | 0.806 | 1.23 | 0.426 | -1.22 | 0.79 | 0.956 | -0.866 (inactive) | 0.636 | -3.96 (inactive) | -0.0896 (inactive) | -0.199 (inactive) | 0.463 (inactive) | 1.29 | 0.515 | 1.04 | 0.877 | 1.25
C[C@]1(C(=O)O)c2ccccc2C(=O)N(Cc2ccc(OC(F)(F)F)cc2)[C@H]1c1ccc(CO)cc1 | 1.1 | 0.409 | 0.609 | 0.0748 | -0.156 | -0.381 | 0.447 | -0.685 | 0.596 | 0.0795 (inactive) | 0.386 | -0.17 (inactive) | -0.526 (inactive) | 0.118 (inactive) | -0.48 (inactive) | -0.129 | 0.053 | 0.45 | 0.522 | -0.261
CN1C(=O)[C@@]2(Cc3ccccc3)N=C(c3ccc(OCCCO)cc3)O[C@H]2c2ccccc21 | 1.32 | 1.22 | 0.241 | 0.619 | 1.48 | 1.25 | 0.558 | 0.941 | 0.3 | -6.41 (inactive) | 0.634 | -4.44 (inactive) | -0.458 (inactive) | 1.04 (inactive) | -1.67 (inactive) | 0.0831 | 0.382 | 0.266 | -0.0779 | 1.45
CCCCC(=C=CC[C@H](O)c1ccc(OCCO)cc1)C[C@H](O)COCc1ccccc1 | 0.522 | 0.0648 | 0.477 | -0.56 | 0.163 | 0.501 | 2.19 | 0.235 | -0.0019 | -1.22 (inactive) | -0.0866 | -0.92 (inactive) | 0.403 (inactive) | 10.3 (active) | 0.434 (inactive) | -0.499 | -0.145 | -0.327 | 0.388 | 0.571
C=C[C@@H](OC)[C@H](OC(=O)Nc1ccc(OC)cc1)c1ccc(OC)c(O)c1 | 0.122 | -1.06 | -0.384 | -1.1 | 0.0112 | -0.685 | 0.232 | -0.396 | -0.0358 | -0.737 (inactive) | -0.451 | -0.749 (inactive) | -0.327 (inactive) | 0.702 (inactive) | 0.177 (inactive) | -0.833 | -0.166 | -2.5 | -1.12 | 0.63
C=C(/C(=C/C[C@H](OC(=O)c1ccncc1)c1cccc(OCCO)c1)c1cnc2ccccc2c1)C(C)C | 0.291 | 0.952 | 0.807 | 0.247 | 1.46 | 1.85 | 0.945 | 1.6 | 1.33 | -0.799 (inactive) | 0.518 | -7.81 (inactive) | 0.503 (inactive) | 30.3 (active) | -0.386 (inactive) | 0.929 | -0.05 | -0.382 | -0.22 | 2.23
CC(C)C(=C=CC[C@@H](O)c1cccc(OCCO)c1)C[C@@H](O)COCc1ccccc1 | 0.292 | 0.158 | -0.276 | 0.0013 | 0.844 | 0.34 | 1.6 | 0.318 | 0.866 | -2.11 (inactive) | 0.139 | -2.36 (inactive) | 0.232 (inactive) | 7.66 (inactive) | -1 (inactive) | -0.506 | -0.165 | -0.134 | -0.377 | 1.06
NC(=O)[C@H]1[C@@H]2C(=O)O[C@@H](c3ccccc3)[C@@H](c3ccccc3)N2[C@@H](c2ccc(O)cc2)[C@]12C(=O)Nc1ccc(C#CC3=CCCCC3)cc12 | 2.5 | 1.2 | 0.985 | 0.587 | 0.959 | -0.004 | -1.96 | 0.542 | 0.548 | -0.784 (inactive) | -0.0856 | -3.73 (inactive) | 0.363 (inactive) | 0.478 (inactive) | 0.731 (inactive) | 0.185 | -0.128 | 0.509 | 0.721 | 1.19
O=C1N(CCS(=O)(=O)c2ccccc2)Cc2ccccc2[C@@H]2OC(c3ccc(OCCCO)cc3)=N[C@]12CCS(=O)(=O)c1ccccc1 | 0.519 | 1.27 | 1.2 | 0.645 | 1.41 | 1.7 | -1.19 | 0.783 | 0.817 | -2.08 (inactive) | 1.24 | -1.5 (inactive) | 0.151 (inactive) | 3.2 (inactive) | -0.897 (inactive) | 0.844 | -0.108 | 0.827 | 1.51 | 1.4
